The source of these data is PubChem BioAssay.

SMILES strings stand for the structures. The source made the active and inactive calls.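 How the source made its calls, unless noted: active means inhibition of the reporter signal at or above 50%; inactive means inhibition below 50%.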

As a reminder, the inhibition is the relative decrease from the control value, in per cent.

Assay [1] is described as follows: inhibitors of TNFa-induced NFkB p65 translocation, primary screen, imaging, HUVEC, MLSMR starter and 10KST1 sets (AID 438;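 active means inhibition above 20% together with a positive visual image hit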;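 further: compound added about 3h40 before a 20 min TNFalpha stimulation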;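 on inhibition: signal is the nuclear over cytoplasmic p65 intensity ratio per well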). Particulars: HUVEC TNFa-induced p65 nuclear translocation; cell count: measured here: nuclei count (cytotoxicity indicator), at 2.08 µM; inhibition: at 2 µM, stronger effect = higher value, 0% TNFa-plus-vehicle, 100% no-TNFa wells.
Assay [2] in a line: inhibitors of mutant huntingtin aggregation, primary screen, imaging, exon1htt(103Q)mCFP cells, high-content imaging (AID 483;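 active means visual image review flags a hit and inhibition of aggregation exceeds 20%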;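 further: compound exposure lasted 3 days before fixation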;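 on nuclei count: percent of the per-plate median nuclei count of sample wells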). As to conditions: exon1htt(103Q)mCFP cell line, aggregate imaging, at 2 µM; inhibition of aggregation: stronger effect = higher value; nuclei count: measured here: cell count, toxicity.
The nature of assay [3]: inhibitors of E-selectin induction by TNFa, primary screen, imaging, HUVEC, immunofluorescence, MLSMR starter and 10KST1 sets (AID 487;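 active means visually confirmed hit in the image check and inhibition above 20%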;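 on inhibition: signal is fraction of cell area covered by stained E-selectin grains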;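 on nuclei count: 100% = median nuclei count of all wells on the same plate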). Particulars: HUVEC TNFalpha-induced E-selectin immunofluorescence imaging, at 2 µM; inhibition: stronger effect = higher value; nuclei count: measured here: cell number, toxicity.
Assay [4] concerns the target Voltage-gated potassium channel subunit beta-2 (Rattus norvegicus) (UniProt P62483). Put plainly: KvBeta enzyme negative modulators, primary screen, biochemical, NADPH fluorescence (AID 622;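 active means fluorescence slope higher than the sample average by over 3 SD, cut at about -0.22 in these data, passing the limit was not always enough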;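 further: slope of raw intensity against log time taken from 70 to 1610 s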). Particulars: recombinant KvBeta, 4-cyanobenzaldehyde reduction, at 10 µM, stronger effect = higher value.
Assay [5] shares this target. Put plainly: KvBeta positive modulators, primary screen, biochemical, NADPH fluorescence (AID 623;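 active means NADPH fluorescence slope more negative than the mean of all samples by about 3 SD, 99.7% confidence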;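 further: fluorescence intensity change per second fitted from 20 to 320 s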). Particulars: Recombinant KvBeta, NADPH fluorescence decrease slope, 10 min; at 10 µM; stronger effect = lower value.
Assay [6] addresses Alpha-2C adrenergic receptor (Homo sapiens) (UniProt P18825). Put plainly: modulators of alpha2C/GIRK thallium flux, primary screen, cell-based, HEK293 alpha2C/GIRK1/2 (AID 624;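 active means fluorescence slope after compound addition differing from the mean of all screened samples at 99.7% confidence, in either direction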;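 further: slope of fluorescence ratio to pre-addition baseline per second over 15 to 24 s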). Particulars: thallium flux BTC fluorescence, at 10 µM, actives lie on both sides.
Assay [7] is described as follows: inhibitors of Sendai virus-induced IRF3 signaling, primary screen, TLR/RLR signaling modifier project, cell-based, Sendai virus stimulus, luciferase, 10K MLSCN set (AID 602276;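 active means inhibition at or above 50% at 10 µM; inactive means inhibition below 50%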;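 further: firefly luciferase from ISG56 promoter only with Renilla not read in this screen; 0% = Sendai virus plus DMSO and 100% = medium plus DMSO without virus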). As to conditions: HEK293 RL24 IRF3 luciferase reporter, at 10 µM, stronger effect = higher value. (In general: Reporter assays use an easily measured gene product as a stand-in for the process of interest.)

Assay [8] in a line: inhibitors of poly I:C-induced TLR3 signaling, primary screen, cell-based, poly I:C stimulus, luciferase, 10K MLSCN set (AID 602277). Particulars: HEK293-TLR3 RL24 IRF3 luciferase reporter, at 10 µM, stronger effect = higher value.

Sequence of Voltage-gated potassium channel subunit beta-2 (Rattus norvegicus) (P62483 whole entry, looked up): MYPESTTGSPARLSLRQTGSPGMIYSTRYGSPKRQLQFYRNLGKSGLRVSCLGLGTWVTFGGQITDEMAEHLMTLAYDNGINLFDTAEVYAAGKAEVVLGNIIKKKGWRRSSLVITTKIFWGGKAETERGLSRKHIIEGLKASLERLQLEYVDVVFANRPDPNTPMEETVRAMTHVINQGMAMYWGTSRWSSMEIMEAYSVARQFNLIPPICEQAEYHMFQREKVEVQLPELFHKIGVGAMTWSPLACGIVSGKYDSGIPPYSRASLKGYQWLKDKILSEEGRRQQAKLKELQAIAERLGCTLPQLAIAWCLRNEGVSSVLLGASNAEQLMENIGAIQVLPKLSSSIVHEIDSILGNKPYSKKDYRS
Sequence of Alpha-2C adrenergic receptor (Homo sapiens) (P18825 whole entry, looked up): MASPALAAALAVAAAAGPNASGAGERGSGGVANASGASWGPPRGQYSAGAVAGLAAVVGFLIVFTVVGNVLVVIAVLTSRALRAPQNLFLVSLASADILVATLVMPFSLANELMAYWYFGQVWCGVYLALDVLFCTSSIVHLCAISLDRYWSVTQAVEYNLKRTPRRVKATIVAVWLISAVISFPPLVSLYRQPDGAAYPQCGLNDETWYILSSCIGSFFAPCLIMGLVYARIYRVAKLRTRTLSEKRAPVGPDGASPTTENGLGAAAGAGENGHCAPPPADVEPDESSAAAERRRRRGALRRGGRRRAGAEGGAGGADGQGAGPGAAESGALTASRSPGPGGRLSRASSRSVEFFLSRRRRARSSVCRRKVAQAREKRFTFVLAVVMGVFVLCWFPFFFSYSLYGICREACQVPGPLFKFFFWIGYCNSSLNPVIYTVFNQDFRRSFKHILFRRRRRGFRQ

Consider `O=C(CSc1ncnc2ccccc12)NCCCO`, for which the cell count in assay [1] is 458. In addition, the inhibition in assay [1] was -11% (inactive); in assay [3], 7.4% (inactive); in assay [7], 15.3% (inactive); in assay [8] it was 26.4% (inactive). In addition, in assay [2], the inhibition of aggregation is -1.4% (inactive). For the same compound, the nuclei count turned out to be 104% in assay [2] and 101% in assay [3]. Also, the fluorescence slope in assay [4] is -0.628 (inactive). Further, the NADPH fluorescence slope in assay [5] was 8.9e-06 (inactive). Besides, the slope in assay [6] was 0.00699 (inactive).
As for `CC(=O)Nc1cc(N2C(=O)CCC2=O)ccc1Cl`, the cell count in assay [1] is 498. In addition, the inhibition was 3.5% (inactive) in assay [1], 10.7% (inactive) in assay [3], 23% (inactive) in assay [7] and 20.8% (inactive) in assay [8]. Also, in assay [2], the inhibition of aggregation was 12.7% (inactive). Also, the nuclei count in assay [2] was 98.5%; in assay [3], 110%. Besides, the fluorescence slope in assay [4] is -0.509 (inactive). The NADPH fluorescence slope in assay [5] was 2.5e-05 (inactive). In addition, in assay [6], the slope was 0.00539 (inactive).
On to `Cn1c(=O)n(Cc2ccc(F)cc2)c(=O)c2c1nc1n2CCCN1Cc1ccccc1`, for which the cell count in assay [1] was determined as 698. The inhibition in assay [1] is 1.6% (inactive); in assay [3], -41.3% (inactive); in assay [7], 7.62% (inactive); in assay [8], 12.8% (inactive). In addition, in assay [2], the inhibition of aggregation was -3.6% (inactive). For the same compound, the figures for the nuclei count in assay [2] and in assay [3] were 119% and 148%, respectively. For the same compound, in assay [4], the fluorescence slope was -0.448 (inactive). Further, the NADPH fluorescence slope in assay [5] is -6e-05 (inactive). For the same compound, in assay [6], the slope is 0.00383 (inactive).
Take `CN1CCc2c(sc3c2c(=O)n(-c2cccc(Cl)c2)c2nncn32)C1`: in assay [1], the cell count worked out at 579. In addition, the inhibition in assay [1] was 13.9% (inactive); in assay [3], 37.3% (inactive); in assay [7], -7.55% (inactive); in assay [8], 11.7% (inactive). In assay [2], the inhibition of aggregation is 5.9% (inactive). The nuclei count in assay [2] was 112%; in assay [3] it was 105%. The fluorescence slope in assay [4] is -0.513 (inactive). The NADPH fluorescence slope in assay [5] is -3.5e-05 (inactive). The slope in assay [6] was 0.00609 (inactive).
In the case of `c1ccc2c(c1)c1c3n2CCNC3CCC1` (stereo not drawn), the cell count in assay [1] was determined as 663. Besides, the inhibition in assay [1] was -11.5% (inactive); in assay [3], -119% (inactive); in assay [7] it was 15.3% (inactive); in assay [8] it was 14% (inactive). Besides, the inhibition of aggregation in assay [2] was -9.5% (inactive). The nuclei count in assay [2] came to 103%; in assay [3], 102%. Moreover, in assay [4], the fluorescence slope was -0.364 (inactive). Besides, the NADPH fluorescence slope in assay [5] was -2e-05 (inactive). In addition, the slope in assay [6] is 0.00436 (inactive).
On to `O=C(CN(CCc1ccccc1)C(=O)CNS(=O)(=O)c1ccccc1)NCC1CCCO1` (stereo not drawn), for which the cell count in assay [1] was 322. For the same compound, the inhibition is 11.7% (inactive) in assay [1], -46.7% (inactive) in assay [3], -8.2% (inactive) in assay [7] and 13.9% (inactive) in assay [8]. For the same compound, in assay [2], the inhibition of aggregation was -13.1% (inactive). Moreover, the nuclei count in assay [2] was found to be 99.8%; in assay [3], 109%. Also, the fluorescence slope in assay [4] is -0.481 (inactive). Further, in assay [5], the NADPH fluorescence slope was 2e-05 (inactive). For the same compound, the slope in assay [6] is 0.0066 (inactive).
In the case of `Cc1nc2ccccc2c2oc(C(=O)N3CCC(N4CCCCC4)CC3)cc12`, the cell count in assay [1] was determined as 591. The inhibition in assay [1] was -4.4% (inactive); in assay [3] it was -12.1% (inactive); in assay [7], -0.549% (inactive); in assay [8], 24% (inactive). The inhibition of aggregation in assay [2] is -14.4% (inactive). Further, the nuclei count in assay [2] came out at 100%; in assay [3], 119%. Besides, in assay [4], the fluorescence slope was -0.602 (inactive). The NADPH fluorescence slope in assay [5] was -3.1e-05 (inactive). Moreover, the slope in assay [6] was 0.00619 (inactive).
On to `O=[n+]1c2c(n([O-])c3cc(F)c(N4CCCC4)cc31)CCC2`, for which, in assay [1], the cell count is 709. For the same compound, the inhibition was -9.4% (inactive) in assay [1], -98.9% (inactive) in assay [3], 0.0339% (inactive) in assay [7] and 0.593% (inactive) in assay [8]. For the same compound, the inhibition of aggregation in assay [2] is 3% (inactive). Also, the nuclei count in assay [2] came out at 78.5%; in assay [3], 123%. The fluorescence slope in assay [4] was -0.574 (inactive). The NADPH fluorescence slope in assay [5] is -5.8e-06 (inactive). In assay [6], the slope is 0.00378 (inactive).
